# Experimental data: PubChem BioAssay (NCATS)
# “And” between values parts separate entries of the source, which are not always exact repeats. Equal entries are not always repeated. Inconclusive results are not listed. A number with no mark means an inactive call. The source made the active and inactive calls. Calls come from the whole dose curve; as a rule, active = well fitted inhibition curve with a large enough effect; inconclusive = small, poorly fitted or top-dose-only effect; inactive = flat fitted curve, though single readings scatter.
# Columns and labels:
# CRL-7250 = normal cell line; experiment: Cytotoxic Profiling of Annotated Libraries Using Quantitative High-Throughput Screening (AID 1296008); conditions: Five cell lines viability, CellTiter-Glo ATP luminescence, 48-72 h; max response: stronger effect = lower value; for max response: % is set by controls: 0 for no effect and ±100 for the full control effect
# Procedure, shortened: (§1)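 Compounds were pin-transferred onto cells and incubated 48 or 72 hr at 37 degree Celsius, 95% humidity. CellTiter-Glo was added, plates sat 10 min at room temperature, then ATP-coupled luminescence was imaged as the viability read-out.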
# HEK293 = experiment: as above; conditions: Five cell lines viability, CellTiter-Glo ATP luminescence, 48-72 h; max response: stronger effect = lower value
# Procedure, shortened: as §1
# KB-3-1 = experiment: as above; conditions: Five cell lines viability, CellTiter-Glo ATP luminescence, 48-72 h; max response: stronger effect = lower value
# Procedure, shortened: as §1
# HaCat = experiment: as above; conditions: Five cell lines viability, CellTiter-Glo ATP luminescence, 48-72 h; max response: stronger effect = lower value
# Procedure, shortened: as §1
# PC49 = experiment: qHTS profiling for inhibitors of Plasmodium falciparum proliferation (AID 504749); conditions: P. falciparum in erythrocytes, SYBR Green DNA, 72 h; series mostly up to 28.7 µM
# Procedure, shortened: (§2)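 Quantitative HTS: compounds pinned into medium, infected erythrocytes added (0.3% parasitemia, 2.5% hematocrit), 72 h culture at 37 C under 5% CO2. Saponin/Triton lysis with SYBR Green I, overnight RT, then fluorescence read.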
# SC27B = experiment: as above; conditions: P. falciparum in erythrocytes, SYBR Green DNA, 72 h; series mostly up to 28.7 µM
# Procedure, shortened: as §2
# TAB113 = experiment: as above; conditions: P. falciparum in erythrocytes, SYBR Green DNA, 72 h; series mostly up to 28.7 µM
# Procedure, shortened: as §2
# W2 = experiment: as above; conditions: P. falciparum in erythrocytes, SYBR Green DNA, 72 h; series mostly up to 28.7 µM
# Procedure, shortened: as §2
# TAB109 = experiment: as above; conditions: P. falciparum in erythrocytes, SYBR Green DNA, 72 h; series mostly up to 28.7 µM
# Procedure, shortened: as §2
# TAB165 = experiment: as above; conditions: P. falciparum in erythrocytes, SYBR Green DNA, 72 h; series mostly up to 28.7 µM
# Procedure, shortened: as §2
# Note: nearly all actives have a fitted effect of over 60% in size.
# Potency is the fitted concentration of half-maximal effect.
structure (smiles),measurement,setting,value
O=C(O)COc1nc(Cl)c(Cl)cc1Cl,max response,CRL-7250,-6.6%
same,max response,HEK293,-3.5%
same,max response,KB-3-1,-16.3%
CCc1c(C(=O)C(N)=O)c2c(OCC(=O)O)cccc2n1Cc1ccccc1,max response,CRL-7250,2.27% and 4.29%
same,max response,HEK293,-0.0349%
same,max response,HaCat,-1.12% and -1.77%
same,max response,KB-3-1,9.54%
same,outcome,KB-3-1,inactive
CC(O)CN1CCN(CC(=O)[O-])CCN(CC(=O)[O-])CCN(CC(=O)[O-])CC1.[Gd+3] (centres undefined),outcome,CRL-7250,inactive
same,max response,HEK293,-21.1%
same,max response,HaCat,-14.5%
same,max response,KB-3-1,-2.15% and -0.0896%
CCOC(=O)c1cncn1[C@H](C)c1ccccc1,max response,CRL-7250,2.73%
same,outcome,HEK293,inactive
same,outcome,HaCat,inactive
same,max response,KB-3-1,6.23%
CC(C)N(CCNC(=O)CN1CCCC1=O)C(C)C,max response,CRL-7250,4.66% and -0.977%
same,max response,HEK293,4.1% and 1.15%
same,max response,HaCat,-6.79% and -2.04%
same,max response,KB-3-1,-4.8%
same,outcome,KB-3-1,inactive
CC[N+]1(CCOC(=O)C(O)(c2ccccc2)c2ccccc2)CCCCC1,Potency,PC49,inactive
same,Potency,SC27B,inactive
same,Potency,TAB113,inactive
same,Potency,W2,inactive
same,max response,CRL-7250,-4.52%
same,outcome,HEK293,inactive
same,outcome,HaCat,inactive
same,max response,KB-3-1,1.27%
Cc1ccc(Cl)c(O)c1,Potency,PC49,inactive
same,Potency,SC27B,inactive
same,Potency,TAB109,inactive
same,Potency,TAB113,inactive
same,Potency,TAB165,inactive
same,Potency,W2,inactive
same,max response,CRL-7250,3.13%
same,max response,HEK293,-16.6%
same,max response,HaCat,-3.88%
same,max response,KB-3-1,-1.89%
CC(C)(C)[C@]1(O)C[C@@H]2OC(=O)C[C@@]23C(=O)O[C@@H]2OC(=O)[C@H](O)C213 (some centres undefined),max response,CRL-7250,2.16%
same,outcome,HEK293,inactive
same,outcome,HaCat,inactive
same,outcome,KB-3-1,inactive
CN(C)[C@@H]1C(=O)C(C(N)=O)=C(O)[C@@]2(O)C(=O)C3=C(O)c4c(O)cccc4[C@@](C)(O)[C@H]3[C@H](O)[C@@H]12,Potency,PC49,inactive
same,Potency,SC27B,inactive
same,Potency,TAB113,inactive
same,max response,CRL-7250,-1.31%
same,outcome,HEK293,inactive
same,outcome,HaCat,inactive
same,max response,KB-3-1,-7.87% and 0.265% and -1.24%
CCC(=O)OC1CCC2C3CCC4=CC(=O)CC[C@@]4(C)C3CC[C@]12C (some centres undefined),max response,CRL-7250,-4.7%
same,outcome,HEK293,inactive
same,outcome,HaCat,inactive
same,outcome,KB-3-1,inactive
Cc1c(C(=O)c2cccc3ccccc23)c2cccc3c2n1[C@H](CN1CCOCC1)CO3,Potency,CRL-7250,20.9 µM (active)
same,Potency,HEK293,18.7 µM (active)
same,Potency,KB-3-1,13.2 µM (active)
CC(=O)NCCc1c[nH]c2ccccc12,max response,CRL-7250,-10.8%
same,max response,HEK293,-1.55%
same,outcome,HaCat,inactive
same,outcome,KB-3-1,inactive
CC(C)(O)C(=O)Nc1ccc([N+](=O)[O-])c(C(F)(F)F)c1,max response,CRL-7250,-26.4%
same,max response,HEK293,-21.8%
same,max response,HaCat,-2.45%
same,max response,KB-3-1,-3.83%
COC(C)(C)CCCC(C)C/C=C/C(C)=C/C(=O)OC(C)C (centres undefined),Potency,SC27B,inactive
same,Potency,TAB109,inactive
same,Potency,W2,10.7 µM (active)
same,max response,CRL-7250,1.51%
same,max response,HEK293,3.25%
same,outcome,HaCat,inactive
same,max response,KB-3-1,3.28%
Cc1cc(O)ccc1Cl,Potency,PC49,inactive
same,Potency,SC27B,inactive
same,Potency,TAB109,inactive
same,Potency,TAB113,inactive
same,Potency,TAB165,inactive
same,Potency,W2,inactive
same,outcome,CRL-7250,inactive
same,max response,HEK293,0.405%
same,max response,HaCat,2.83%
same,max response,KB-3-1,-3.49%
O=[N+]([O-])c1ccc([As](=O)(O)O)cc1,Potency,SC27B,4.47 µM (active)
same,Potency,TAB109,6.31 µM (active)
same,Potency,TAB113,7.08 µM (active)
same,Potency,TAB165,5.01 µM (active)
same,Potency,W2,4.78 µM (active)
same,outcome,CRL-7250,inactive
same,outcome,HEK293,inactive
same,outcome,HaCat,inactive
same,max response,KB-3-1,-9.29%
C1CCC(NC2CCCCC2)CC1,Potency,PC49,inactive
same,Potency,SC27B,inactive
same,Potency,TAB109,inactive
same,Potency,TAB113,inactive
same,Potency,TAB165,inactive
same,Potency,W2,inactive
same,outcome,CRL-7250,inactive
same,max response,HEK293,2.36%
same,max response,HaCat,3.35%
same,max response,KB-3-1,6.25%
CN[C@@H](C)[C@H](O)c1ccccc1,max response,CRL-7250,-24.6%
same,outcome,HEK293,inactive
same,max response,HaCat,1.69%
same,max response,KB-3-1,-0.943%
C=CCON=C(C[C@H]1O[C@@H]2O[C@]3(C)CC[C@@H]4[C@H](C)CC[C@@H]([C@H]1C)[C@@]24OO3)[C@H]1O[C@@H]2O[C@]3(C)CC[C@H]4[C@H](C)CC[C@@H]([C@@H]1C)[C@@]24OO3,Potency,CRL-7250,0.935 µM (active)
same,Potency,HEK293,0.235 µM (active)
same,Potency,HaCat,2.96 µM (active)
same,Potency,KB-3-1,1.32 µM (active)
